# In the supplement of paper PMC4022240:
# ± gives the standard deviation.
# T1: HaloTag-ATRX ADD domain (163-292)
# T1 chain: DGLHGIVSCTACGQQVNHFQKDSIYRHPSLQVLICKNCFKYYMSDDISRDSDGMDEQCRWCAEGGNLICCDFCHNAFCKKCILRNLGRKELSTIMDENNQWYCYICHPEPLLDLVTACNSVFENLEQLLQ
# Experiments:
# Test in all cases: peptide microarray binding signal (635 nm), min-max normalized on array (fraction of array maximum); higher = stronger binding
# Settings in all cases: peptide region: H3 1-13
# [1] = target: T1, HaloTag-ATRX ADD domain (163-292)
# Protocol: (§1)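 Histone 13-mer peptides were synthesized as cellulose conjugates with a C-terminal 20-atom PEG linker and printed in triplicate on nitrocellulose. The sequence given is the unmodified backbone; PTMs (Kme1/2/3, Kac, Sph/Tph, Rme/Rme2a/Rme2s, Rcit) are listed in the label and the 'peptide modifications' condition. Slides were probed at 4 °C for 1 h with biotin-labelled (HQ)5-HaloTag reader fusions (ATRX-ADD, ING2-PHD) then streptavidin-Alexa647, or with rabbit histone antibodies then anti-rabbit Alexa647. The mean 635 nm signal of the triplicate spots was scaled 0-1 between the lowest and highest values on each array.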
# [2] = target: HaloTag-ING2 PHD (mouse Ing2 200-280)
# Protocol: as §1
# [3] = target: anti-H3K4me3 antibody ab8580
# Protocol: as §1
# [4] = target: anti-H3K9me3 antibody ab8898
# Protocol: as §1
# [5] = peptide modifications: H3K4me2 H3K9me3, binder concentration: 1:2,000 dilution
# [6] = peptide modifications: H3K4me2 H3K9me3, binder concentration: 1:10,000 dilution
# [7] = peptide modifications: H3K4me2 H3K9me2, binder concentration: 1:2,000 dilution
# [8] = peptide modifications: H3K4me2 H3K9me2, binder concentration: 1:10,000 dilution
# [9] = peptide modifications: H3K4ac H3T6ph, binder concentration: 1:2,000 dilution
# [10] = peptide modifications: H3K4ac H3T6ph, binder concentration: 1:10,000 dilution
# [11] = peptide modifications: H3K4ac H3K9me1, binder concentration: 1:2,000 dilution
# [12] = peptide modifications: H3K4ac H3K9me1, binder concentration: 1:10,000 dilution
# [13] = peptide modifications: H3K4me1 H3K9me3, binder concentration: 1:2,000 dilution
# [14] = peptide modifications: H3K4me1 H3K9me3, binder concentration: 1:10,000 dilution
# [15] = peptide modifications: H3K4me2, binder concentration: 1:2,000 dilution
# [16] = peptide modifications: H3K4me2, binder concentration: 1:10,000 dilution
# [17] = peptide modifications: H3K4ac H3K9ac, binder concentration: 1:2,000 dilution
# [18] = peptide modifications: H3K4ac H3K9ac, binder concentration: 1:10,000 dilution
# [19] = peptide modifications: H3K4me2 H3K9ac, binder concentration: 1:2,000 dilution
# [20] = peptide modifications: H3K4me2 H3K9ac, binder concentration: 1:10,000 dilution
# [21] = peptide modifications: H3K4me1 H3K9ac, binder concentration: 1:2,000 dilution
# [22] = peptide modifications: H3K4me1 H3K9ac, binder concentration: 1:10,000 dilution
# [23] = peptide modifications: H3K4me1 H3K9me2, binder concentration: 1:2,000 dilution
# [24] = peptide modifications: H3K4me1 H3K9me2, binder concentration: 1:10,000 dilution
binder,measurement,setting,value
ARTKQTARKSTGG [H3 1-13 A R T Kme2 Q T A R Kme3 S T G G],peptide microarray binding signal,"[1]; peptide modifications: H3K4me2 H3K9me3, binder concentration: 50 nM",0.133 ± 0.011
same,peptide microarray binding signal,"[1]; peptide modifications: H3K4me2 H3K9me3, binder concentration: 500 nM",0.21 ± 0.019
same,peptide microarray binding signal,"[2]; peptide modifications: H3K4me2 H3K9me3, binder concentration: 10 nM",1 ± 0.17
same,peptide microarray binding signal,"[2]; peptide modifications: H3K4me2 H3K9me3, binder concentration: 100 nM",1 ± 0.088
same,peptide microarray binding signal,[3]; [5],0.491 ± 0.058
same,peptide microarray binding signal,[3]; [6],0.325 ± 0.12
same,peptide microarray binding signal,[4]; [5],0.429 ± 0.054
same,peptide microarray binding signal,[4]; [6],0.369 ± 0.044
ARTKQTARKSTGG [H3 1-13 A R T Kme2 Q T A R Kme2 S T G G],peptide microarray binding signal,"[1]; peptide modifications: H3K4me2 H3K9me2, binder concentration: 50 nM",0.0279 ± 0.0029
same,peptide microarray binding signal,"[1]; peptide modifications: H3K4me2 H3K9me2, binder concentration: 500 nM",0.0628 ± 0.0034
same,peptide microarray binding signal,"[2]; peptide modifications: H3K4me2 H3K9me2, binder concentration: 10 nM",0.766 ± 0.063
same,peptide microarray binding signal,"[2]; peptide modifications: H3K4me2 H3K9me2, binder concentration: 100 nM",0.786 ± 0.077
same,peptide microarray binding signal,[3]; [7],0.408 ± 0.12
same,peptide microarray binding signal,[3]; [8],0.343 ± 0.15
same,peptide microarray binding signal,[4]; [7],0.0325 ± 0.0041
same,peptide microarray binding signal,[4]; [8],0.0104 ± 0.00076
ARTKQTARKSTGG [H3 1-13 A R T Kac Q Tph A R K S T G G],peptide microarray binding signal,"[1]; peptide modifications: H3K4ac H3T6ph, binder concentration: 50 nM",0.00693 ± 0.00026
same,peptide microarray binding signal,"[1]; peptide modifications: H3K4ac H3T6ph, binder concentration: 500 nM",0.0116 ± 0.0014
same,peptide microarray binding signal,"[2]; peptide modifications: H3K4ac H3T6ph, binder concentration: 10 nM",0.0574 ± 0.0059
same,peptide microarray binding signal,"[2]; peptide modifications: H3K4ac H3T6ph, binder concentration: 100 nM",0.0396 ± 0.0055
same,peptide microarray binding signal,[3]; [9],0.00242 ± 0.00029
same,peptide microarray binding signal,[3]; [10],0.00417 ± 0.00026
same,peptide microarray binding signal,[4]; [9],0.0013 ± 0.00014
same,peptide microarray binding signal,[4]; [10],0.000923 ± 9.6e-06
ARTKQTARKSTGG [H3 1-13 A R T Kac Q T A R Kme S T G G],peptide microarray binding signal,"[1]; peptide modifications: H3K4ac H3K9me1, binder concentration: 50 nM",0.00809 ± 0.00079
same,peptide microarray binding signal,"[1]; peptide modifications: H3K4ac H3K9me1, binder concentration: 500 nM",0.0149 ± 0.0037
same,peptide microarray binding signal,"[2]; peptide modifications: H3K4ac H3K9me1, binder concentration: 10 nM",0.0703 ± 0.011
same,peptide microarray binding signal,"[2]; peptide modifications: H3K4ac H3K9me1, binder concentration: 100 nM",0.1 ± 0.035
same,peptide microarray binding signal,[3]; [11],0.00664 ± 0.0014
same,peptide microarray binding signal,[3]; [12],0.0205 ± 0.012
same,peptide microarray binding signal,[4]; [11],0.00574 ± 0.00077
same,peptide microarray binding signal,[4]; [12],0.00565 ± 0.00024
ARTKQTARKSTGG [H3 1-13 A R T Kme Q T A R Kme3 S T G G],peptide microarray binding signal,"[1]; peptide modifications: H3K4me1 H3K9me3, binder concentration: 50 nM",0.253 ± 0.034
same,peptide microarray binding signal,"[1]; peptide modifications: H3K4me1 H3K9me3, binder concentration: 500 nM",0.336 ± 0.03
same,peptide microarray binding signal,"[2]; peptide modifications: H3K4me1 H3K9me3, binder concentration: 10 nM",0.335 ± 0.065
same,peptide microarray binding signal,"[2]; peptide modifications: H3K4me1 H3K9me3, binder concentration: 100 nM",0.547 ± 0.039
same,peptide microarray binding signal,[3]; [13],0.243 ± 0.018
same,peptide microarray binding signal,[3]; [14],0.101 ± 0.049
same,peptide microarray binding signal,[4]; [13],0.4 ± 0.096
same,peptide microarray binding signal,[4]; [14],0.275 ± 0.034
ARTKQTARKSTGG [H3 1-13 A R T Kme2 Q T A R K S T G G],peptide microarray binding signal,"[1]; peptide modifications: H3K4me2, binder concentration: 50 nM",0.00564 ± 0.00013
same,peptide microarray binding signal,"[1]; peptide modifications: H3K4me2, binder concentration: 500 nM",0.0118 ± 0.00057
same,peptide microarray binding signal,"[2]; peptide modifications: H3K4me2, binder concentration: 10 nM",0.0623 ± 0.0073
same,peptide microarray binding signal,"[2]; peptide modifications: H3K4me2, binder concentration: 100 nM",0.0581 ± 0.0074
same,peptide microarray binding signal,[3]; [15],0.03 ± 0.01
same,peptide microarray binding signal,[3]; [16],0.0164 ± 0.0011
same,peptide microarray binding signal,[4]; [15],0.00156 ± 0.00023
same,peptide microarray binding signal,[4]; [16],0.00115 ± 2e-05
ARTKQTARKSTGG [H3 1-13 A R T Kac Q T A R Kac S T G G],peptide microarray binding signal,"[1]; peptide modifications: H3K4ac H3K9ac, binder concentration: 50 nM",0.0941 ± 0.064
same,peptide microarray binding signal,"[1]; peptide modifications: H3K4ac H3K9ac, binder concentration: 500 nM",0.0794 ± 0.02
same,peptide microarray binding signal,"[2]; peptide modifications: H3K4ac H3K9ac, binder concentration: 10 nM",0.0863 ± 0.014
same,peptide microarray binding signal,"[2]; peptide modifications: H3K4ac H3K9ac, binder concentration: 100 nM",0.099 ± 0.0066
same,peptide microarray binding signal,[3]; [17],0.047 ± 0.0095
same,peptide microarray binding signal,[3]; [18],0.139 ± 0.057
same,peptide microarray binding signal,[4]; [17],0.102 ± 0.0083
same,peptide microarray binding signal,[4]; [18],0.123 ± 0.018
ARTKQTARKSTGG [H3 1-13 A R T Kme2 Q T A R Kac S T G G],peptide microarray binding signal,"[1]; peptide modifications: H3K4me2 H3K9ac, binder concentration: 50 nM",0.0115 ± 0.00036
same,peptide microarray binding signal,"[1]; peptide modifications: H3K4me2 H3K9ac, binder concentration: 500 nM",0.0237 ± 0.0019
same,peptide microarray binding signal,"[2]; peptide modifications: H3K4me2 H3K9ac, binder concentration: 10 nM",0.954 ± 0.21
same,peptide microarray binding signal,"[2]; peptide modifications: H3K4me2 H3K9ac, binder concentration: 100 nM",0.716 ± 0.27
same,peptide microarray binding signal,[3]; [19],0.298 ± 0.09
same,peptide microarray binding signal,[3]; [20],0.293 ± 0.1
same,peptide microarray binding signal,[4]; [19],0.00778 ± 0.00063
same,peptide microarray binding signal,[4]; [20],0.00824 ± 0.00044
ARTKQTARKSTGG [H3 1-13 A R T Kme Q T A R Kac S T G G],peptide microarray binding signal,"[1]; peptide modifications: H3K4me1 H3K9ac, binder concentration: 50 nM",0.0172 ± 0.00082
same,peptide microarray binding signal,"[1]; peptide modifications: H3K4me1 H3K9ac, binder concentration: 500 nM",0.0329 ± 0.0029
same,peptide microarray binding signal,"[2]; peptide modifications: H3K4me1 H3K9ac, binder concentration: 10 nM",0.758 ± 0.07
same,peptide microarray binding signal,"[2]; peptide modifications: H3K4me1 H3K9ac, binder concentration: 100 nM",0.727 ± 0.11
same,peptide microarray binding signal,[3]; [21],0.27 ± 0.033
same,peptide microarray binding signal,[3]; [22],0.157 ± 0.018
same,peptide microarray binding signal,[4]; [21],0.00678 ± 0.00086
same,peptide microarray binding signal,[4]; [22],0.00634 ± 0.00026
ARTKQTARKSTGG [H3 1-13 A R T Kme Q T A R Kme2 S T G G],peptide microarray binding signal,"[1]; peptide modifications: H3K4me1 H3K9me2, binder concentration: 500 nM",0.0151 ± 0.00042
same,peptide microarray binding signal,"[2]; peptide modifications: H3K4me1 H3K9me2, binder concentration: 10 nM",0.155 ± 0.014
same,peptide microarray binding signal,"[2]; peptide modifications: H3K4me1 H3K9me2, binder concentration: 100 nM",0.182 ± 0.062
same,peptide microarray binding signal,[3]; [23],0.0488 ± 0.0073
same,peptide microarray binding signal,[3]; [24],0.0289 ± 0.0056
same,peptide microarray binding signal,[4]; [23],0.00408 ± 0.00035
same,peptide microarray binding signal,[4]; [24],0.00409 ± 0.00034
